Screening data from PubChem.
DRD3 agonist: D3 dopamine receptor (human) agonism; P35462; D3R DiscoveRx beta-arrestin cells, luminescence, 90 min; max activation, %; 410,000 compounds, 0.58% hits; AID 652048; in the data active = max activation above about 30%
Target sequence (P35462 whole entry, looked up): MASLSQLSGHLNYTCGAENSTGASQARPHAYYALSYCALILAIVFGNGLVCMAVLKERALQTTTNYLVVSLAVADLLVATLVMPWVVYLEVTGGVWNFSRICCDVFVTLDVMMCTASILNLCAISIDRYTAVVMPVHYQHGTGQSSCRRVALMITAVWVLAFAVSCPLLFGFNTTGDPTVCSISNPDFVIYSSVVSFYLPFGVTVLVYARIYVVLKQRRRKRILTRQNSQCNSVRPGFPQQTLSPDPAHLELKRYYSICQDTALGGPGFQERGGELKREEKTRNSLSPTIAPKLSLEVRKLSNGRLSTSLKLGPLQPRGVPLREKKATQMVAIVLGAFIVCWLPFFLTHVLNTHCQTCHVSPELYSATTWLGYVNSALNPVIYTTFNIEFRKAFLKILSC
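Agonist-mode cell screen: cells plated at 1500/well and incubated overnight at 37 °C, then exposed to library compounds for 90 min at 37 °C. Detection reagent was added for 30–60 min at room temperature, and luminescence was read.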
D1 antag: blocks dopamine activation of the human D1 receptor; P21728; HEK293 TREx D1 cells, calcium flux, dopamine EC80; active compounds read low; activity change, negative = inhibition, % at 10 µM; 360,000 compounds, 3.2% hits; in the data active = activity change below about -30%
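Allosteric or orthosteric antagonism assessed as attenuation of the calcium response to EC80 dopamine, added 180 s after compound, in induced HEK293 Trex D1 cells loaded with no-wash calcium dye.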
D3 antag: D3 dopamine receptor (human) antagonism; D3R cells, DiscoveRx beta-arrestin luminescence, antagonist mode; active compounds read low; max response, negative = inhibition, %; 360,000 compounds, 2.5% hits; AID 652054; in the data active = max response below about -50%; inconclusive = no clear call, values can overlap the other calls
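Cells expressing the human receptor were seeded at 1500 cells/well, incubated overnight at 37 degrees C in 5% CO2, then exposed to library compounds with dopamine controls for 90 minutes at 37 degrees C before luminescent detection.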
D1 potentiator: human D1 dopamine receptor positive modulation. P21728. HEK293 TREx D1 cells, calcium flux, dopamine EC20 potentiation. potentiation, % at 10 µM. 360,000 compounds, 0.036% hits. AID 504651; in the data active = potentiation above about 30%
D1 ag: activates the human D1 dopamine receptor | P21728 | HEK293 T-REx D1 cells, calcium flux, agonist mode | activation, % at 2 µM | 360,000 compounds, 1% hits; in the data active = activation above about 30%
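Inducible HEK293 T-REx D1 cells, force-coupled to calcium signalling, were plated at 4000 cells/well with tetracycline and held overnight at 30 C. After no-wash calcium dye loading, compound-evoked calcium rise over 180 s flagged agonists.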
Large screens that a line does not name were inactive; ! = repeats disagree. This is a sample that favours compounds with a hit; in the whole collection about 6.1% have one here.

Cc1cccc(N2C(=O)c3cccc4c(N(C)CCO)ccc(c34)C2=O)c1	D1 ag 200
Cc1ccc(C(=O)Nc2cccc(O)c2)cc1S(=O)(=O)N1CCCCCC1	D1 antag -33!
CCC1Nc2ncnc(N3CCc4ccccc4C3)c2N(Cc2ccc(Cl)cc2)C1=O (stereo unspecified)	none (no result: D1 antag, D1 potentiator, D1 ag)
Oc1c(Br)cc(Br)cc1-c1nc2ccccc2s1	D1 antag -30.1 (no result: D3 antag)
COc1cccc(NC(=O)CN2C(=O)C3(SCC(=O)N3c3cc(C)cc(C)c3)c3ccccc32)c1 (stereo unspecified)	none (no result: D3 antag)
Cc1n[nH]c(=S)n1/N=C/c1ccc(OCc2ccc(Cl)cc2)cc1	D1 antag -33.9, D3 antag inconclusive
CC(C)(C)OC(=O)NCC(=O)NNC(=O)c1cc2ccccc2[nH]1	D1 antag -58.6 (no result: DRD3 agonist, D3 antag)
CCN(CC)S(=O)(=O)c1cccc(-c2n[nH]c(=S)n2/N=C/c2ccc(OC(F)F)cc2)c1	D1 antag -83
O=C1NC(=S)N/C1=C/c1cc([N+](=O)[O-])ccc1O	D3 antag -107
COCc1cc(C)nc(SCC(=O)Nc2ccc3c(c2)OCO3)c1C#N	none
Cc1ccc2nc(-c3cccc(SC4CCCCC4)c3)c(NC3CCCCC3)n2c1	none (no result: D1 antag, D1 potentiator, D1 ag)
O=c1[nH]c(CSc2nc3ccccc3[nH]2)nc2c1cnn2-c1ccccc1	D1 antag -37.3
Cc1cccc(NC(=O)N2CCC(CN3CCCCCC3)CC2)c1C	none (no result: D3 antag)
CCN(c1ccccc1)S(=O)(=O)c1ccc(C(=O)NC2CCN(Cc3ccccc3)CC2)cc1	D3 antag inconclusive (no result: D1 antag, D1 potentiator, D1 ag)
O=C1CCCN1CCCNc1ncnc2c1[nH]c1ccc(Cl)cc12	D1 antag -88
COc1ccccc1N1CCN(CCCn2c(=S)[nH]c3ccccc3c2=O)CC1	D1 antag -88, D3 antag -109
CC(=O)c1cccc(NC(=O)N2CCC(C(=O)c3ccc(F)cc3)CC2)c1	none
CCn1c(CN2CCC(C)CC2)nc2cc(NC(=O)c3cccc([N+](=O)[O-])c3)ccc21	none (no result: D3 antag)
CCOc1cccc(-c2c(C(=O)N/N=C/c3sccc3C)nnn2-c2nonc2N)c1	none
COc1ccc(C(=O)N/C(=C\c2ccc([N+](=O)[O-])cc2)C(=O)NC(CCSC)C(=O)O)cc1 (stereo unspecified)	D1 antag -33, D1 ag 111
CCCCc1ccc(S(=O)(=O)N2CCN(C(=O)c3ccco3)CC2)cc1	D1 antag -31.4
CCN(CC)c1ccc2nc3c4ccccc4c(=O)cc-3oc2c1	D1 ag 42
Cc1ccc2c(c1)Sc1ccccc1CC2=O	D1 antag -48
Cc1ccc(N2CCN(S(=O)(=O)c3ccc4c(c3)oc(=O)n4C)CC2C)cc1 (stereo unspecified)	none
O=C(Nc1nnc(S(=O)(=O)N2CCc3ccccc32)s1)c1ccccc1	none (no result: D3 antag)
O=C(/C=C/c1ccc(Cl)cc1Cl)Nc1cccc(S(=O)(=O)NC2=NCCC2)c1	D1 antag -31.4
COc1ccc(CC(=O)NCC(c2cccs2)S(=O)(=O)c2ccc(F)c(C)c2)cc1 (stereo unspecified)	none (no result: D3 antag)
CCC(C)NC(=O)CSc1nnc(-c2ccc(C)cc2)c(-c2ccc(C)cc2)n1 (stereo unspecified)	none (no result: D3 antag)
CC(=O)Nc1ccc(Sc2ncccc2C(=O)Nc2cc(Cl)cc(Cl)c2)cn1	D3 antag -52
COc1cc(C(=O)O/N=C2\C=CC(=O)C(C)=C2)cc(OC)c1OC	D3 antag -57
CCNC(=O)COC(=O)c1cc(C)n(-c2ccccc2)c1C	D1 antag -55
CC(C)C[C@H](NC(=O)c1nc[nH]c1C(=O)N[C@@H](CC(C)C)C(=O)OC(C)(C)C)C(=O)OC(C)(C)C	D3 antag -54.8
CCOc1ccc(CNC(=O)c2cnc3sc(N4CCCCCC4)nn3c2=O)cc1OC	none (no result: D3 antag)
CC(=O)Nc1ccc(S(=O)(=O)Nc2cccc(N(C)S(C)(=O)=O)c2)cc1	none
CCOC(=O)c1c(C)n(-c2ccccc2)c2ccc(OC(=O)c3ccccc3Cl)cc12	none (no result: D3 antag)
Oc1c(C(c2ccccc2F)N2CCN(c3ccccc3F)CC2)sc2nc(-c3ccco3)nn12 (stereo unspecified)	none (no result: D1 antag, D3 antag)
CCOc1cc2c(cc1/C=C/c1noc(C)c1[N+](=O)[O-])OC(C)C2 (stereo unspecified)	D1 ag 74
CC(=O)Nc1ccc(NC(=O)C(C)OC(=O)c2cccs2)cc1 (stereo unspecified)	D1 antag -37
Cc1ccc(C)c(NC(=S)N2CCCC2)c1	D1 antag -65.4
Cc1cccc(NC(=O)c2sc3nc(-c4ccccc4)cn3c2C)n1	none
Cc1ccc(Cl)cc1NC(=O)Nc1cccc(OCc2cc(=O)n3ccccc3n2)c1	none (no result: D3 antag)
COc1ccccc1C(CNC(=O)c1ccc(C)c(S(=O)(=O)N2CCCCC2)c1)N1CCCC1 (stereo unspecified)	D1 antag -45
CCCCCCCCN1C(=O)[C@H](CC(=O)NCc2ccc(C)o2)C[C@@]2(C(=O)OC)CC(C)(C)CC=C12	none (no result: D1 antag, D1 potentiator, D1 ag)
COC(=O)c1cc2c(C)c(C)c3ccccn3c-2c1C(=O)OC	D3 antag -52
COc1ccc(Br)cc1/C=N/NC(=O)CNC(=O)/C=C/c1ccccc1	D3 antag -67.1
CCOC(=O)c1c(C)[nH]c(C)c1S(=O)(=O)NCC(=O)N1CCN(c2cccc(C)c2)C(C)C1 (stereo unspecified)	none (no result: D3 antag)
CC(C)C[C@H](NC(=O)CCCn1nnc2ccccc2c1=O)C(=O)O	none
O=C(CSCc1ccc(F)cc1)N1CCc2c([nH]c3ccccc23)C1c1ccc(Cl)cc1 (stereo unspecified)	D1 antag -31 (no result: D3 antag)
C/C1=C2N=C(/C=C3N=C(/C(C)=C4\[N-][C@@](C)([C@@H]5N=C1[C@](C)(CCC(=O)NCC(C)OP(=O)(O)O[C@H]1[C@@H](O)[C@@H](n6cnc7cc(C)c(C)cc76)O[C@@H]1CO)[C@H]5CC(N)=O)[C@@](C)(CC(N)=O)[C@@H]4CCC(N)=O)[C@@](C)(CC(N)=O)[C@@H]\3CCC(N)=O)C(C)(C)[C@@H]/2CCC(N)=O.CC(=O)O.[Co] (stereo partly specified)	none (no result: D1 antag, D3 antag, D1 potentiator, D1 ag)
CC(=O)Oc1ccc2c(c1)Oc1cc(OC(C)=O)ccc1C21OC(=O)c2ccccc21	D1 ag 834
FC(F)Sc1ccc(NC(=S)NC2CCCC2)cc1	D1 antag -34
CC(C)(C)c1ccc(C(=O)OC/C(O)=C(\C#N)c2nc3ccccc3s2)cc1	D1 antag -75.5
Cc1ccccc1C(=O)OCC(=O)Nc1cccc(S(=O)(=O)NC2=NCCC2)c1	none (no result: D1 antag, D1 potentiator, D1 ag)
COc1ccc(CNC(=O)c2ccc3c(c2)N(C)CCS3)cc1	D3 antag inconclusive
CC(=O)c1ccc(N2CCN(C(=O)NCc3noc4ccc(C)cc34)CC2)cc1	none (no result: D3 antag)
COc1ccccc1C(=O)Nc1c(C(=O)N(CCN(C)C)Cc2ccco2)oc2ccccc12	D1 antag -38.1!, D1 ag 46.3!
COc1ccc(NC(=O)C2CCCN(S(=O)(=O)c3c(C)[nH]c(=O)[nH]c3=O)C2)cc1 (stereo unspecified)	D1 antag -31!
O=C(CCCN1C(=O)/C(=C\c2cccs2)SC1=S)Nc1ccc(C(=O)O)cc1	none
COc1ccc(Cn2ncc3c4sc(C)cc4n(C)c3c2=O)cc1	none (no result: DRD3 agonist, D3 antag)
COc1cc(OC)c(OC)cc1/C=C/C(=O)c1ccc(NS(=O)(=O)c2ccc(C)cc2)cc1	DRD3 agonist 31
